Reference: the supplement of paper PMC9950053
Where a name gives a salt, the structure may show the parent alone.

tested on: Danio rerio larvae (5 dpf); assay: combined optomotor response (time in upper well half, down vs up moving lines, periods 7-14) minus DMSO control (percentage points); higher = stronger optomotor response than DMSO larvae; details: 10 µM; exposure time: 3 h pre-incubation + 3 h imaging

In order of falling combined optomotor response:
1. CN1C[C@H](C(=O)N[C@]2(C)O[C@@]3(O)[C@@H]4CCCN4C(=O)[C@H](Cc4ccccc4)N3C2=O)C[C@@H]2c3cccc4[nH]cc(c34)C[C@H]21 [Dihydroergotamine mesylate]  13.2
2. N[C@@H]1C[C@H]1c1ccccc1 [Tranylcypromine hydrochloride]  9.38
3. CC[C@@H](C(N)=O)N1CCCC1=O [Levetiracetam]  7.27
4. CCN(C)C(=O)Oc1cccc([C@H](C)N(C)C)c1 [Rivastigmine tartrate]  4.19
5. C=C1C[C@@H]2[C@H](CC[C@]3(C)C(=O)CC[C@@H]23)[C@@]2(C)C=CC(=O)C=C12 [Exemestane]  3.71
6. CC(O)(CS(=O)(=O)c1ccc(F)cc1)C(=O)Nc1ccc(C#N)c(C(F)(F)F)c1 (stereo unspecified) [Bicalutamide]  0.551
7. COc1cc2c(cc1OC)C1CC(=O)C(CC(C)C)CN1CC2 (stereo unspecified) [Tetrabenazine]  -0.321
8. C=CCN1C[C@H](C(=O)N(CCCN(C)C)C(=O)NCC)C[C@@H]2c3cccc4[nH]cc(c34)C[C@H]21 [Cabergoline]  -6.92
9. CC(C)C[C@H]1C(=O)N2CCC[C@H]2[C@]2(O)O[C@](NC(=O)[C@@H]3C=C4c5cccc6[nH]c(Br)c(c56)C[C@H]4N(C)C3)(C(C)C)C(=O)N12 [Bromocriptine mesylate]  -10.1
10. O=c1[nH]c2ccccc2n1C1CCN(CCCC(c2ccc(F)cc2)c2ccc(F)cc2)CC1 [Pimozide]  -11
11. Cc1cccc([C@H](C)c2c[nH]cn2)c1C [Dexmedetomidine hydrochloride]  -11.4
